The full list was thinned out, with hits kept by preference.
CD40 NFkB inh: inhibitors of CD40-induced NF-kB signaling, primary screen, BL2 cells, luciferase reporter, single point | actives 0.94% (n = 83,000) | inhibition, % at 10 µM | AID 1053188, 2014 | CD40L-induced, 4 h;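 active means mean inhibition of at least 50% with a set share of replicates also reaching that level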
Each line names hits and unclear results; the compound was inactive in the other large screens; [ ] = remark or other dose.

OC(CNc1ccnc2cc(Cl)ccc12)CNC1CCCCC1 (stereo not given)	none
CCN1[C@H](C(=O)NCCCN(C)C)[C@@H](CO)[C@@H]2Cn3c(ccc(-c4cccc(F)c4)c3=O)[C@@H]21	none
N#Cc1c(-c2ccco2)cc(-c2cccnc2)nc1N	none
C=CC(=O)N1C/C(=C/c2ccc(F)cc2)C(=O)/C(=C\c2ccc(F)cc2)C1	CD40 NFkB inh 67.6
O=C1NCCOCc2cnnn2CC[C@H]1Cc1ccc(F)cc1	none
CCCNC(=O)[C@@H]1[C@@H](CO)[C@@H]2Cn3c(cccc3=O)[C@@H]2N1Cc1cccc(F)c1	none
O=C(O)c1ccc2c3c(cccc13)C(=O)N(c1cccc3ccccc13)C2=O	none
N#C[C@H]1[C@H](c2ccccc2C2=CCCCC2)[C@@H](CO)N1S(=O)(=O)c1ccccc1	CD40 NFkB inh 60.3[25 µM]
C/C=C/c1ccc([C@H]2[C@@H](CO)N3C(=O)CN(C(=O)c4ccncc4)C[C@@H]23)cc1	none
CN1c2ccc(-c3cccc(F)c3)cc2[C@H]2[C@H](CCN2C(=O)C2CC2)[C@H]1CO	CD40 NFkB inh 52.8
CCCC(=O)N1CC2(CCN(S(=O)(=O)CC)CC2)c2c(n(C)c3cc(OC)ccc23)[C@@H]1CO	none
COc1cccc(CN2CC3(C2)CN(C(=O)C2CC2)[C@H](CO)c2[nH]c4cc(OC)ccc4c23)c1	none
COc1ccc(C#Cc2ccc3c(c2)[C@H]2[C@H](CCN2S(=O)(=O)c2ccccc2C)[C@H](CO)N3C)cc1	none
c1ccc(-c2noc(-c3ccc4c(c3)OCO4)n2)nc1	CD40 NFkB inh 75
CCCNC(=O)N1[C@H](C#N)[C@@H](c2ccc(-c3ccccc3F)cc2)[C@H]1CO	none
CC(=O)N1C[C@@H]2C(c3ccccc3)[C@H](C1)N2C(C)=O (stereo not given in full)	none
COc1ccc2[nH]c(O)c(NC(C)=O)c2c1	none
COc1cc2c(cc1OC)C(=O)CCS2	none
CC(C)NC(=O)N(C)C[C@H]1Oc2ccccc2CC(=O)N(C)C[C@H]1C	none
C[C@@H]1CN([C@@H](C)CO)C(=O)CCCn2cc(nn2)CO[C@@H]1CN(C)C(=O)c1cc(-c2ccccc2)on1	none
CCCNC(=O)[C@H]1[C@H](CO)[C@H]2Cn3c(ccc(-c4ccc(F)cc4)c3=O)[C@@H]1N2Cc1ccccc1F	none
CCCNC(=O)N1[C@@H](C#N)[C@H](c2ccc(-c3cccc(OC)c3)cc2)[C@@H]1CO	CD40 NFkB inh 51[25 µM]
c1ccc(-c2noc(-c3cccnc3)n2)nc1	none
Oc1ccc(CN2CCC(Cc3ccccc3)CC2)c2cccnc12	none
O=C(NCCN1CCCC1)[C@@H]1[C@@H](CO)[C@@H]2Cn3c(cccc3=O)[C@H]1N2C(=O)c1ccccc1	none
Cc1ccc(CN2CC(C(=O)Nc3ncc(C)s3)CC2=O)cc1 (stereo not given)	CD40 NFkB inh 78
Fc1ccc(-c2nnc(NC3=NCCCCC3)o2)cc1	CD40 NFkB inh 73.7
CS(=O)(=O)N1[C@H](C#N)[C@@H](c2ccc(-c3ccccc3F)cc2)[C@@H]1CO	none
COCCNC(=O)C[C@@H]1CC[C@H]2[C@@H](COC[C@H](O)CN2Cc2ccc(Cl)c(Cl)c2)O1	none
O=C(Nc1ccc(Cl)cc1)N1C[C@H]2[C@@H](c3ccccc31)[C@H](CO)N2C(=O)c1cccnc1	none
CCCNC(=O)N1[C@H](CO)[C@H](c2ccccc2-c2cccc(OC)c2)[C@@H]1C#N	none
Nc1ccc2nc(Cc3ccccc3)[nH]c2c1	none
Cc1cc(C(=O)COC(=O)c2cccn2C)c(C)n1Cc1ccco1	CD40 NFkB inh 57.4
COc1ccc(S(=O)(=O)N(C)C[C@H]2OCc3ccccc3-c3c(n(C)c4ccccc34)C(=O)N([C@H](C)CO)C[C@@H]2C)cc1	none
CCCNC(=O)N(C)C[C@H]1Oc2ncc(C#CC3CCCCC3)cc2C(=O)N([C@H](C)CO)C[C@@H]1C	none
COc1ccccc1C(=O)Nc1ccc2c(c1)C(=O)N(C)C[C@@H](OC)[C@H](C)CN(C)[C@H](C)CO2	none
Cc1noc(/C=C/c2ccccn2)c1[N+](=O)[O-]	CD40 NFkB inh 42.5
COc1cccc(-c2ccc([C@@H]3[C@@H](C#N)N(C(=O)c4ccccn4)[C@@H]3CO)cc2)c1	none
C[C@@H]1CN(C)C(=O)Cc2cc(NS(C)(=O)=O)ccc2O[C@@H]1CN(C)S(C)(=O)=O	none
CN(C)C(=O)[C@H]1[C@H](CO)[C@H]2Cn3c(ccc(-c4ccccc4)c3=O)[C@H]2N1C(=O)c1ccccn1	none
C[C@H]1CN(C)C(=O)Cc2cc(N)ccc2O[C@H]1CN(C)C(=O)OC(C)(C)C	none
CO[C@@H]1CC[C@@H]2CCN(C)C(=O)[C@@H](C)CN(C)C(=O)c3cc(C#N)ccc3OC[C@H]1O2	none
COc1cc2cc(C(=O)Nc3ccc4c(c3)OCCO4)[nH]c2cc1OC	CD40 NFkB inh 60
O=C(N[C@@H]1CC[C@@H](CCNC(=O)C2CCCC2)O[C@@H]1CO)c1ccccn1	none
N=c1cc(C2(O)CCCCC2)n2c(nc3ccccc32)s1	CD40 NFkB inh 65.8
CO[C@@H]1CC[C@@H]2CCN(C)C(=O)CCCN(C)C(=O)c3cc(C#N)ccc3OC[C@H]1O2	none
CN(C)CCCN1c2ccccc2Sc2ccc(Cl)cc21	none
CN1CCN(Cc2nc3ccccc3c(=O)n2Cc2nc(-c3ccc4ccccc4c3)cs2)CC1	CD40 NFkB inh 59.8
O=C(NC1CCCCC1)[C@@H]1[C@@H](CO)[C@@H]2Cn3c(ccc(-c4ccccc4)c3=O)[C@H]1N2	none
Cc1ccc(-c2cc(-c3ccccc3)c(C#N)c(N)n2)o1	CD40 NFkB inh 46.1
CC(=O)Nc1ccc2c(c1)CC(=O)N(C)C[C@@H](C)[C@H](CN(C)S(C)(=O)=O)O2	none
Cc1ccccc1-c1ccc([C@H]2[C@H]3CN(C(=O)Nc4cccc(F)c4)CC(=O)N3[C@H]2CO)cc1	none
N#C[C@@H]1[C@H](c2ccccc2-c2ccc(F)cc2)[C@H](CO)N1C(=O)NC1CCCCC1	none
Cc1nn(Cc2ccccc2)c(C)c1C(=O)OCC(=O)c1cc(C)n(CC(F)(F)F)c1C	none
O=C(C1CCCCC1)N1CC[C@@H]2[C@H]1c1cc(Br)ccc1N[C@@H]2CO	none
C[C@@H]1CN([C@H](C)CO)C(=O)c2ccccc2-c2ccccc2CO[C@@H]1CN(C)C(=O)c1cc(Cl)cc(Cl)c1	CD40 NFkB inh 65.7[25 µM]
C[C@H]1CN([C@@H](C)CO)C(=O)CCCn2cc(nn2)CO[C@@H]1CN(C)Cc1ccc2c(c1)OCCO2	none
O=C(C1CCOCC1)N1CC(=O)N2[C@H](C1)[C@H](c1ccc(C#CCc3ccccc3)cc1)[C@@H]2CO	CD40 NFkB inh 75.0[25 µM]
COCCN(C[C@H]1[C@H](c2ccccc2)[C@H](CO)N1C(C)=O)C(=O)c1cccnc1	none
C[C@@H]1CCCCO[C@@H](CN(C)CC2CCCCC2)[C@@H](C)CN([C@H](C)CO)C(=O)c2cc(NC(=O)Nc3ccc(C(F)(F)F)cc3)ccc2O1	none
Cc1cc(C(=O)CN2C(=O)c3ccccc3S2(=O)=O)c(C)n1CC1CCCO1 (stereo not given)	none
CCCNC(=O)N1[C@@H](C#N)[C@@H](c2ccc(C3=CCCCC3)cc2)[C@@H]1CO	none
C[C@H]1CN(C)C(=O)c2cccc([N+](=O)[O-])c2O[C@@H]1CN(C)C(=O)OC(C)(C)C	none
NC1=NC2(CCCCC2)n2c(nc3ccccc32)N1	none
N#C[C@H]1[C@@H](c2ccccc2)[C@H](CO)N1C(=O)Cc1ccccc1	none
C[C@H]1CN([C@@H](C)CO)C(=O)c2c(c3ccccc3n2C)-c2ccccc2CO[C@H]1CN(C)C(=O)c1cc(Cl)cc(Cl)c1	none

Assay outcomes (PubChem)
